Pf growth 48h – P. falciparum growth inhibition at 48 hours (one generation). P. falciparum luciferase growth in erythrocytes, 48 h. Potency, µM (series often up to 28.7 µM), actives largely listed as inhibitors. 5.9% of 310,000 active
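Compounds are pin-transferred into medium, infected erythrocytes (2% hematocrit, 0.1% parasitemia final) are added, and plates sit one parasite generation at 37 C in 5% CO2. Detection reagent is then added and luminescence measured.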
Pf growth 96h – inhibits malaria parasite growth, 96 h | P. falciparum luciferase reporter growth, 96 h | Potency, µM (titrated, usually from 28.7 µM), usual class: inhibitors | 6.9% of 320,000 active | AID 504834
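Plates of compound plus infected erythrocytes (2% hematocrit, 0.05% parasitemia final) incubate 96 hours, 37 C, 5% CO2. Detection reagent added; reduced luminescence from the parasites' luciferase reporter flags inhibition.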
HCV inh – blocks hepatitis C virus; Huh7.5.1 HCVcc-Cre infection, luciferase reporter, 44 h; Potency, µM (highest dose often 41.8 µM), most hits filed as inhibitors; 3.4% of 340,000 active; AID 651820
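Reporter virus HCVcc-Cre (~0.5 moi) infects cells exposed to compound; seeding density 1,000 cells/well with 4 h settling beforehand. Luminescence, 15 sec read, taken 44 h post-infection following a 15 min RT substrate incubation.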
Lassa entry inh – Lassa virus entry inhibition | AID 540256 | Lassa virus pseudotype entry inhibition, cell reporter | 1.2% of 300,000 active | Potency, µM (series often up to 37.9 µM), usual class: inhibitors; calls by dose curve; tested in HEK293 cells; also: nearly all actives have a fitted effect of over 50% in size
Marburg entry inh – Marburg virus entry inhibition | Marburg virus pseudotyped entry inhibition, cell reporter | 1.8% of 300,000 active | Potency, µM (titrated, usually from 37.8 µM), usual class: inhibitors; calls by dose curve; tested in HEK293 cells
HCMV antiviral – blocks human cytomegalovirus replication; HFF cells, HCMV-luciferase reporter, 72 h; hits give low values; activity change, negative = inhibition, % at 57.5 µM; 4.5% of 410,000 active; AID 1259415; in the data active = activity change below about -60%; inconclusive = no clear call, values can overlap the other calls; inactive = above about -39%
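After 16 h attachment at 37C, HFF cells received test compound and HCMV-luciferase (1 PFU/cell); reporter luminescence read 72 h later, data normalized against buffer-only and known inhibitor Salinomycin.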
Hits are given with their value; i = inactive; ? = inconclusive; nt = not tested or not shown; [ ] = dose if it differs, or a comment. In the library only some 14% were active in any assay of this set; here they are far more common. Unless noted, calls follow the shape of the dose curve; as a rule, active = well fitted inhibition curve with a large enough effect; inconclusive = small, poorly fitted or top-dose-only effect, or another doubt; inactive = no such curve, though single readings can be large or run the other way.

SMILES | Pf growth 48h | Pf growth 96h | HCV inh | Lassa entry inh | Marburg entry inh | HCMV antiviral
Cc1cccc(NC(=O)Cn2cc(S(=O)(=O)N3CCCC3)c(S(=O)(=O)N3CCCC3)c2)c1C | nt | nt | nt | i | nt | i
CC[n+]1c(/C=C/c2ccc(N(C)C)cc2)ccc2ccccc21 | 0.66µM | 0.41µM | i[0.335 µM] | 9.2µM | 1.6µM | nt
COc1ccc(NC(=O)CN(C)S(=O)(=O)c2ccc3nc(C)sc3c2)cc1Cl | nt | nt | nt | i | i | -68.6
Cc1ccc(-c2nn(-c3ccccc3)c3[nH]c(=O)c(CNCCN(C)C)cc23)cc1 | 4.65µM | i | i | nt | i | nt
CCOC(=O)CCNC(=O)N1CCCC(N2CCN(c3ccc(OC)cc3)CC2)C1 (centres undefined) | i | 2.9µM | i | i | i | i
CN1CCN(c2ccccc2NC(=O)c2ccc(OCc3ccccc3)cc2)CC1 | 7.4µM | 13µM | 11µM | ? | i | i
COc1ccccc1C(=O)NCCC(=O)N1CCCC(C)C1 (centres undefined) | i | i | i | ? | i | i
O=C(CNc1cccc(Br)c1)Nc1ccc(S(=O)(=O)N2CCCCC2)cc1 | nt | nt | nt | nt | nt | i
CC(=CCO)CCO | nt | nt | nt | ? | i | nt
CCc1ccccc1Nc1cc(C(=O)NC2CCC(C)CC2)c2ccccc2n1 (centres undefined) | nt | nt | nt | ? | i | -82
CN(c1cccc(NC(=O)CN(c2cccc(Cl)c2)S(=O)(=O)c2ccc(Cl)cc2)c1)S(C)(=O)=O | ? | i | 22µM | i | ? | i
O=C(NC1CCN(S(=O)(=O)c2ccccc2)CC1)C1CCCCC1 | i | i | i | i | i | i
Cc1cc(C)c(Cn2c3ccccc3c3cnn(CC(=O)N4CCCCC4)c(=O)c32)c(C)c1 | nt | nt | nt | ? | i | i
Nc1ccc(Cl)c[n+]1Cc1cccc2cccnc12 | 10µM | ? | i | nt | nt | i
Cc1ccc2[nH]c3c(N4CCc5ccccc5C4)ncnc3c2c1 | ? | ? | 3.5µM | ? | 6.3µM | -67
COC(=O)c1cn(C)c2ccc(S(=O)(=O)N(C)C3CCCCC3)cc2c1=O | nt | nt | nt | nt | nt | i
CCn1c(C)c(C)c2cc(C(=O)NCCN3CCCCCC3)ccc21 | i | ? | 12.6µM | nt | nt | i
COCCn1c(C)cc(C(=O)COc2ccc(N(C)S(=O)(=O)c3ccc(C)cc3)cc2)c1C | 9.3µM | ? | ? | ? | ? | i
COc1ccc(O)c(/C=C2/SC(=S)N(Cc3ccccc3)C2=O)c1 | ? | i | i | nt | nt | i
CNC(=S)N(Cc1ccco1)Cc1cc2cc(OC)c(OC)cc2[nH]c1=O | ? | i | i | i | i | i
Cc1ccc(-n2c(N)c(C(=O)Nc3c(C)n(C)n(-c4ccccc4)c3=O)c3nc4ccccc4nc32)cc1C | 10µM | ? | i | nt | nt | nt
CC1(C(=O)NS(=O)(=O)Cc2ccccc2)CCN1C(=O)Cc1ccccc1Cl (centres undefined) | nt | nt | nt | nt | nt | -62
CC(C)(O)CCc1c(-c2ccc(O)cc2O)oc2c3c(cc(O)c2c1=O)OC(C)(C)C=C3 | nt | nt | 13µM | nt | nt | i
Cc1ccc(C(=O)c2sc(Nc3ccc(F)cc3)nc2N)c(C)c1 | nt | nt | nt | i | nt | ?
COc1ccc(NC(=O)C(=O)NCc2ccco2)c(OC)c1 | nt | nt | nt | i | nt | i
SMILES | Pf growth 48h | Pf growth 96h | HCV inh | Lassa entry inh | Marburg entry inh | HCMV antiviral
Cc1c(Cl)ccc2c(C(=O)Nc3cc(C(C)(C)C)on3)cc(-c3ccccn3)nc12 | i | 2.08µM | i | i | i | i
CCOC(=O)c1oc2ccccc2c1COC(=O)CNC(=O)c1ccco1 | i | i | i | i | i | i
O=C(c1cc(-c2ccncc2)nc2ccccc12)N1CCOCC1 | i | i | i | ? | i | i
c1ccc2c(c1)[nH]c1c(N3CCSCC3)ncnc12 | i | i | 13µM | i | i | i
COCc1nc2cccnc2n1C1CCN(S(=O)(=O)N(C)C)CC1 | nt | nt | nt | i | nt | i
Cc1ccc(C(C(=O)NC2CCCCC2)N(C)Cc2ccccc2)cc1 (centres undefined) | nt | nt | nt | i | i | i
COc1ccc(S(=O)(=O)n2ccc(-c3cnc(-c4ccccc4)s3)n2)cc1 | ? | ? | ? | ? | ? | i
CCCCC1NC(=S)N(C2CCCCC2)C1=O (centres undefined) | i | i | i | i | i | i
CC(C)C[C@H](NC(=O)[C@H](Cc1ccccc1)NC(=O)c1cnccn1)B(O)O | nt | nt | nt | nt | nt | -99
COc1ccc(-c2csc(Nc3ncccc3C)n2)cc1 | i | i | ? | ? | ? | i
CCn1c(SCC(=O)c2ccc(O)c(O)c2)nnc1-c1ccc(C)cc1 | ? | i | ? | i | ? | i
CC(=O)c1ccc(NC(=O)C[n+]2ccc(N(C)C)cc2)cc1 | ? | ? | i | i | ? | i
CCN1CCN(CCCNC(=O)c2ccc3c(c2)NC(=O)/C(=C\c2cccc(C)c2)S3)CC1 | ? | i | 1.8µM | nt | nt | ?
COc1ccc(C(C)(C)C)cc1NC(=O)c1[nH]c(C)c(C(C)=O)c1C | ? | ? | ? | 11µM | 10µM | i
O=C(Nc1nc2ccccc2n1CCN1CCOCC1)c1ccc(COc2ccccc2Br)o1 | ? | i[5.75 µM] | 10µM | ? | ? | ?
COc1cc2c(cc1OC)C(c1ccc(-c3ccc(Cl)c(Cl)c3)o1)=NCC2 | nt | ? | 13µM | 5.8µM | 5.8µM | i
COc1cc(OC)c(NC(=O)c2nn(C)c3c2COc2ccccc2-3)cc1Cl | nt | nt | nt | i | i | i
Cc1occc1-c1nnc(-c2cc([N+](=O)[O-])cc([N+](=O)[O-])c2)o1 | 10µM | i | ? | i | ? | i
Cc1ccc(NC(=O)c2cc3ccccn3n2)cc1F | nt | nt | nt | i | nt | i
COc1ccc(C2=CC(=O)C[C@H](c3ccc(Cl)cc3)C2)cn1 | i | ? | i | nt | nt | i
COc1ccc(N(CC(=O)N2CCN(c3ccccc3)CC2)S(=O)(=O)c2ccc(C)cc2)cc1 | i | ? | i | i | i | i
Cc1cccc(N(C)S(=O)(=O)c2c(C)noc2C)c1 | i | 9.3µM | i | nt | nt | i
COc1ccc(N2CSC3=C(C#N)C(c4cc(OC)ccc4OC)CC(=O)N3C2)c(OC)c1 (centres undefined) | nt | 13µM | ? | nt | i | nt
CCOC(=O)C1CCN(c2c(N3CCCCCC3)c(=O)c2=O)CC1 | i | 10µM | i | i | i | ?
COc1ccc(-c2csc(Nc3ncccc3C)n2)cc1OC | i | ? | 2.2µM | ? | i | i
